Source: the supplement of paper PMC3334620
In all, about 33,000 sequences were measured (“E-score (-0.5 to 0.5)”: median about -0.0014, highest 2% from about 0.25 on). What follows is part of a selection rich in the highest values, with near analogues and random picks from the rest.

biological target: T1, Cad1 (UniProt P24813); assay: PBM E-score (8-mer binding enrichment) (E-score (-0.5 to 0.5)); higher = stronger / more preferred TF binding; conditions: protein concentration: 100 nM; construct: GST-full length
T1 sequence: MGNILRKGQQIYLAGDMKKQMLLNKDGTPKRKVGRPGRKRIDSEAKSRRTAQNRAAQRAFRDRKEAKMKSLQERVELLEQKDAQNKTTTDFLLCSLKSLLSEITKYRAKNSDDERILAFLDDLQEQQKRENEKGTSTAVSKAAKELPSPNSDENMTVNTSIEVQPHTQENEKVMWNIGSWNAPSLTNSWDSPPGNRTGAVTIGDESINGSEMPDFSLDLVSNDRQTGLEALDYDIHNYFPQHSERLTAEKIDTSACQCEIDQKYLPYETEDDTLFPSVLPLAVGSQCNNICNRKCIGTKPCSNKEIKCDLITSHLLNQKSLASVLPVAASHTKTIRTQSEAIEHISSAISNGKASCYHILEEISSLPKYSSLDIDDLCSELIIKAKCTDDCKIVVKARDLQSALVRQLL
Procedure, shortened: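 Full-length yeast transcription factors or their DNA-binding domains, GST-tagged and expressed with PURExpress, were applied at about 100-200 nM to universal all-10-mer Agilent arrays. These arrays had been made double-stranded by primer extension on fresh or once-stripped slides. Detection used fluorescent anti-GST, normalisation used masliner, and E-scores for ungapped eight-base words pooled with reverse complements came from the Universal PBM Analysis Suite.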

Row | Sequence | PBM E-score
1 | AAATACCC | 0.136
2 | GCGCCCAA | 0.143
3 | GATTACGA | 0.318
4 | CGATCACA | 0.204
5 | TGCATACA | 0.0433
6 | CAGCGCTA | 0.157
7 | AGGACACC | 0.00026
8 | AATATAAA | 0.251
9 | AGCGTACG | 0.00701
10 | TCATGTCA | 0.139
11 | ACTCCCGA | 0.0151
12 | CCGGTCCG | -0.104
13 | ACTATAGA | -0.00757
14 | AAGCGCTT | 0.421
15 | CACGATTA | 0.162
16 | ATTGATTA | 0.286
17 | CTAATTTA | 0.199
18 | CTCATGAC | -0.0193
19 | GGCCTCAC | 0.0157
20 | AATTATAT | 0.29
21 | AGAAGAAT | -0.0672
22 | ACGGCTGA | 0.0503
23 | CTGTCCGA | 0.189
24 | AGTCCTAC | -0.0257
25 | AAGCACAT | 0.254
26 | ATCAGCAT | 0.192

Row | Sequence | PBM E-score
27 | ACGGATAG | 0.0118
28 | ACTTAGTG | -0.142
29 | GCGAGTTA | 0.0928
30 | CAGTCCAG | -0.0544
31 | CCAACTAG | 0.0684
32 | AGCCCATA | -0.0468
33 | ACGCGCGG | 0.136
34 | AATTGATG | 0.251
35 | GCATCCCA | -0.303
36 | CGCCGGCG | 0.301
37 | GGATCCGA | -0.00022
38 | GCGGCTTA | 0.227
39 | CTATATTA | 0.241
40 | AACTTGAC | 0.0523
41 | ATCCGTTA | 0.303
42 | CTCTGGGA | -0.252
43 | TGTATACA | 0.272
44 | GGCGACCC | -0.332
45 | ATTCCGGG | 0.122
46 | ACTAACAG | 0.193
47 | ACCGTATA | -0.00739
48 | GACAAGTC | 0.00519
49 | CGTTGGAC | -0.137
50 | AAGATTAG | 0.144
51 | AACCAGTA | 0.157
52 | GCGCATTA | 0.265

Row | Sequence | PBM E-score
53 | ACGGCGCC | 0.139
54 | TCTGACAA | 0.25
55 | CGCACTTC | -0.184
56 | ATGGCCAT | 0.252
57 | CAAGTACG | -0.268
58 | AATATATT | 0.322
59 | AGCGATTC | -0.021
60 | AATTATGA | 0.297
61 | GTGGACTA | 0.144
62 | ATAAATTC | 0.091
63 | CATAGCGA | 0.051
64 | CTTACGTA | 0.328
65 | CACAGTAG | -0.0343
66 | ACGGACTC | -0.0126
67 | ATCGAACG | -0.0756
68 | CGCCCAGC | 0.0197
69 | ATTAGATC | 0.03
70 | AGTCCACA | -0.141
71 | CCCGCGGC | 0.0319
72 | CCGAAATA | 0.253
73 | ATATTTAC | 0.228
74 | AAATTAAA | 0.257
75 | CCCGCGCC | -0.118
76 | CTACATAA | -0.0789
77 | GGTGTTAA | 0.0749
78 | AACATAAC | 0.135

Row | Sequence | PBM E-score
79 | AAATACTA | 0.0416
80 | ACCGATTA | 0.123
81 | ATAGTAAA | 0.225
82 | ACATTGGT | 0.0584
83 | CGCGTTAC | 0.139
84 | CCGTTGGA | -0.182
85 | GGAGCACC | -0.0566
86 | AGTAAACT | 0.105
87 | CTCACTGA | -0.0364
88 | CCTGATCG | -0.0975
89 | ACTAGATA | 0.0286
90 | AATCGACT | -0.039
91 | AGATTACC | 0.107
92 | ACGCCCAT | -0.0524
93 | ATAAGCAA | 0.296
94 | CAGGGAAA | -0.054
95 | AGAGTTTG | 0.0139
96 | ATGCTTAC | 0.112
97 | AACGAAAG | 0.0872
98 | AATCGTGA | 0.0886
99 | GTAAGCAC | 0.163
100 | ACCCATGA | -0.0855
101 | AATAAATA | 0.313
102 | CTTAATGA | 0.00816
103 | AGCGCGCA | 0.355
104 | ACAAAGTG | 0.0733

Row | Sequence | PBM E-score
105 | ACGGAAAA | 0.24
106 | ACACGCGT | 0.258
107 | ATCAGTTA | 0.212
108 | ACATAACA | 0.273
109 | CTGAAGTC | -0.0337
110 | CTGGCCAG | -0.159
111 | CTTATCAC | 0.0836
112 | GATATTAA | 0.187
113 | AATTTCCG | 0.24
114 | AGCTCCAG | -0.181
115 | ACTCATTA | 0.109
116 | AAAATGGG | -0.157
117 | CGGCTGTA | -0.112
118 | ACTAGAGA | -0.224
119 | AGATCGAC | 0.0578
120 | GAGTTGAC | -0.0116
121 | ACCTTTAG | -0.142
122 | CACATAAG | 0.00562
123 | CGCAATCC | 0.248
124 | AGCGAAGA | -0.118
125 | AACGGGAA | 0.00234
126 | ACTCGCGC | 0.0881
127 | AGGCATTA | -0.16
128 | ATCGGATA | 0.276
129 | ACATTAAA | 0.11
130 | GCAATTGC | 0.33

Row | Sequence | PBM E-score
131 | AACCTGCG | -0.142
132 | GTAAGCAA | 0.345
133 | GGCTCCAC | -0.182
134 | CCAGCTAA | -0.0477
135 | GGTAGTCA | -0.206
136 | CACTAAGC | 0.0972
137 | CGTACCAG | -0.0767
138 | GTACGTGA | 0.0217
139 | ATGTGGCC | -0.0491
140 | ATTAATGG | 0.239
141 | TACCACTA | -0.0282
142 | CAATCGGA | 0.259
143 | ACGAAACA | 0.192
144 | AGTATTAG | 0.299
145 | GCGCGCTA | 0.326
146 | ATATCATA | 0.166
147 | CGCATATA | -0.0685
148 | AAACTAAT | 0.36
149 | CCCAGCAA | -0.0856
150 | ATCATTTC | 0.136
151 | AATTAGTG | 0.316
152 | GCTTACAC | 0.23
153 | GATCGCGC | 0.118
154 | CCAGCCAG | -0.207
155 | CCATAAGA | -0.0777
156 | CGTCGACC | 0.118

Row | Sequence | PBM E-score
157 | AGTCGACA | 0.22
158 | CAACGATA | 0.174
159 | GGCGCGCC | 0.172
160 | CTAATCAA | 0.238
161 | AGTGATTA | 0.287
162 | CTAGATAG | 0.0131
163 | AATCGATC | 0.215
164 | CGTACCAA | 0.256
165 | ATTTGTAC | 0.119
166 | CGATCCCG | -0.265
167 | AGGGGACG | -0.189
168 | AACGTAAA | 0.0278
169 | AATTTGTC | 0.31
170 | ATTATATC | 0.0433
171 | GACTGCGC | -0.0924
172 | CTAGCCCA | -0.145
173 | GGACATAA | 0.102
174 | TATTTCAA | 0.309
175 | CGCGCACG | 0.0231
176 | CTAAGCGA | 0.0774
177 | GTATTACA | 0.234
